Bioassay records (PubChem)
An excerpt weighted towards active compounds, which were near 6.2% of everything screened.
NTR1 agonist – NTR1 (human) agonism; P30989; NTR1-U2OS beta-arrestin-GFP spot imaging, agonist mode; activation, % at 20 µM; 330,000 compounds, 0.17% hits; AID 493036;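 active = activation at or above 40% of the spot to cytoplasm intensity ratio, with at least 20 cells analyzed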;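 note: 0% = DMSO without peptide and 100% = 100 nM NTR1 peptide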
Target sequence (P30989 whole entry, looked up): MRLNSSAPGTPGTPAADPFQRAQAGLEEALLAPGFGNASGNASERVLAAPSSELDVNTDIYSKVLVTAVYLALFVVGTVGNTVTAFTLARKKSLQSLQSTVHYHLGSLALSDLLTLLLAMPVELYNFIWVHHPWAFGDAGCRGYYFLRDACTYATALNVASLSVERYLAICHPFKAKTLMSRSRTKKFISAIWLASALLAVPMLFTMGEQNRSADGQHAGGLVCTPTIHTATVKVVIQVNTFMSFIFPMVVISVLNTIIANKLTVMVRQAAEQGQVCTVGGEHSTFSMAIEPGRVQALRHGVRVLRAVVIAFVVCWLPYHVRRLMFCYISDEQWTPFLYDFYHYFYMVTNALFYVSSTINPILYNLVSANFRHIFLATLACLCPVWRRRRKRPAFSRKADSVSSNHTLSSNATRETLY
Mot1-301 SUMO – SUMOylation pathway inhibition by Mot1-301 growth rescue. S. cerevisiae Mot1-301 growth rescue, ATP luminescence, 38.5C; percent above DMSO median, 100 means doubled. growth rescue, % at 18.8 µM. 320,000 compounds, 1% hits. AID 2716;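 active = every valid replicate shows activation above 250% relative to neutral control wells; inactive = the rest, any valid replicate at or below 250%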;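 note: OY570 slx delta 5 strain wells were the positive control but not used for scaling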
AHR activator – activators of human aryl hydrocarbon receptor. AHR-responsive luciferase reporter cells, luminescence. activation, % at 5 µM. 320,000 compounds, 2.5% hits; in the data active = activation above about 47%;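 note: 0% = vehicle wells and 100% = reference agonist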
AI-2 QS mod – modulators of Vibrio harveyi AI-2 quorum sensing system | activity change, % at 7.5 µM | 300,000 compounds, 0.4% hits | AID 2094 | Vibrio harveyi JMH597 AI-2 luminescence/OD600 ratio, 9 h; hits give low values; strain lacks LuxN and CqsS sensors; 0 = neutral-control median; in the data active = activity change below about -75%, passing the limit was not always enough;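 note: luminescence divided by OD600 gain over 9 h not by final OD600 alone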
Cardio protect – myocardial damage modulation in H9c2 cells; protection from H2O2 cell death, % at 20 µM; AID 588492; 360,000 compounds, 0.63% hits; H9c2 cardiomyocytes, H2O2 injury protection, ATPLite, 2 h;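 active = compounds giving at least 50% protection of heart cells from peroxide-induced death in the single-dose screen, raw or plate-pattern-corrected value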;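 note: 0% = DMSO wells with peroxide and 100% = DMSO wells without peroxide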
GRIN3A LBD mod – modulators (binders) of human NR3A ligand-binding domain. NR3A LBD differential scanning fluorimetry, Tm shift; 0% = protein alone, 100% = glycine-bound protein. Tm shift relative to glycine control, % at 25 µM. 340,000 compounds, 2.5% hits. AID 1259313;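 active = melting temperature shift of at least 10% of the positive control shift, at one fixed dose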
Yeast Mot1 SUMO – inhibits SUMO pathway, affecting Mot1-301 yeast growth; shares compounds with Mot1-301 SUMO; S. cerevisiae Mot1-301 galactose growth, ATP luminescence, 24 h; -100 = growth of slx-deleted rescue strain; growth activity, percent, % at 42 µM; 2,300 tested, under 10 active; AID 493004;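 active = Signal drops as the depositor expects, and the fitted half-maximal dose is no more than ten times the top valid tested dose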;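 note: more negative values mean stronger growth rescue toward the control strain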
Starred values were filed as active, the others as inactive; nt = no result given; + = active, no number; ! = not confirmed by another sample; [ ] = remark or other dose.

SMILES	NTR1 agonist	Mot1-301 SUMO	AHR activator	AI-2 QS mod	Cardio protect	GRIN3A LBD mod	Yeast Mot1 SUMO
COC(=O)c1[nH]c2cc(C)ccc2c1NC(=O)CN1CCN(c2ccccc2OC)CC1	4.1	492.4*	38.7	21.2	-10.3	-1.2	0.4[21 µM]
CS(=O)(=O)N1N=C(c2cccs2)CC1c1ccccc1 (centres undefined)	-0.3	9.4	3.1	0.8	-3.9	1.7	nt
COc1ccc(C)cc1S(=O)(=O)N1CCC(C(=O)NCCc2ccccc2)CC1	-0.7	412.7*	0.1	7.1	1.4	-2.4	0.2
O=C(NCC(c1ccco1)N1CCCC1)c1ccc(Cl)c(S(=O)(=O)N2CCc3ccccc32)c1 (centres undefined)	4.9	-10.4	-6.2	nt	-19.3	-1.6	nt
Cc1ccc2nc(NC(=O)CNS(=O)(=O)c3ccc(Br)s3)sc2c1	-0.9	519.7*	10.2	17.4	-14.9	-1.4	0.0
COc1cc(C(=O)COC(=O)c2cc([N+](=O)[O-])ccc2N2CCOCC2)ccc1OC(F)F	2.4	662.4*	0.2	nt	5.6	1.9	-0.8
COc1ccc(-c2cc(C#N)nc(N3CCN(c4ccccc4)CC3)n2)cc1	1.1	425.0*	9.0	11.7	-0.4	2.1	0.5
COc1cc(Cl)c(C)cc1NC(=O)CC1SC(N2CCOCC2)=NC1=O (centres undefined)	-1.6	-1.6	-0.5	nt	3.3	-0.2	nt
O=C(COC(=O)c1cc([N+](=O)[O-])ccc1N1CCOCC1)Nc1cccc(F)c1	-0.1	694.1*	-0.7	37.6	12.9	0.9	-0.6
Cc1ccc(S(=O)(=O)N2CCOCC2)cc1NC(=O)COC(=O)CNC(=O)c1ccccc1	4.9	531.6*	0.8	4.2	-10.3	-7.1	0.4
CN(C)CCCn1c(SCC(=O)Nc2nc(-c3cccc(Br)c3)cs2)nc2ccccc2c1=O	5.5	81.0	6.0	0.5	-28.1	-5.1	nt
CC1CCN(C(=O)c2[nH]cnc2C(=O)NCC(=O)OCc2ccccc2)CC1	-4.2	789.8*	-1.2	19.7	15.4	6.1	0.4
O=C(Nc1ccccc1N1CCCC1)c1cc2ccccc2o1	-1.9	9.5	46.1	7.5	-1.1	-5.6	nt
CCn1nc(CC(=O)Nc2ccc(-n3cnnn3)c(C)c2)c2ccccc2c1=O	3.6	723.7*	1.6	16.4	5.0	-0.9	0.6
O=C(Nc1ccccn1)C1CCN(C(=O)Nc2ccccc2)CC1	0.7	-2.3	11.5	26.8	4.1	-0.6	nt
CC(=O)Nc1cc2nn(-c3ccccc3)nc2cc1Cl	-2.0	553.1*	56.7*	9.5	-15.2	1.2	-0.3
COc1ccccc1N1CCN(C(=O)c2ccc(N3CCCCS3(=O)=O)cc2)CC1	-0.7	607.3*	6.2	8.9	0.6	-0.2	0.6
Cc1cc(N(C)C(=O)c2ccc3c(c2)S(=O)(=O)c2cc(Cl)ccc2C3=O)c(C(F)(F)F)o1	6.0	0.6	-2.3	nt	3.5	0.9	nt
COCCCNC(=O)c1cc(C(=O)c2c(-c3c(Cl)cccc3Cl)noc2C)c[nH]1	-0.9	+	15.7	19.9	-1.1	-0.1	-0.2
Cc1ccc(NC(=O)CC2(CC(=O)O)CCCC2)c(C)c1	1.4	25.0	1.8	26.1	7.0	3.3	nt
Cc1ccc(-n2c(C)cc(/C=N/NC(=O)c3ccncc3)c2C)cc1C	1.1	753.0*	9.2	2.1	-4.0	-1.8	-0.2
CS(=O)(=O)N1CCCC(C(=O)Nc2ccc(F)cc2F)C1 (centres undefined)	0.2	+	-1.6	-3.6	-2.2	1.1	0.8
CCN(Cc1nc2cc(Cl)ccc2c(=O)[nH]1)C(=O)CN1C(=O)NC2(CCCCC2C)C1=O (centres undefined)	0.2	nt	nt	nt	10.2	1.9	nt
COc1ccccc1C(O)Cc1nc2ccccc2n1C (centres undefined)	-0.6	-2.1	1.8	14.7	11.3	-1.1	nt
CCOC(=O)CNC(=S)N(CCCN1CCN(C)CC1)Cc1cccs1	-0.3	127.8	1.9	-7.9	-0.2	1.1	nt
SMILES	NTR1 agonist	Mot1-301 SUMO	AHR activator	AI-2 QS mod	Cardio protect	GRIN3A LBD mod	Yeast Mot1 SUMO
O=CN/N=C/c1c(O)ccc2ccccc12	-1.3	13.8	11.1	-46.7	30.3	1.9	nt
COc1ccc(C(=O)N2CCN(c3ccc(NC(=O)c4cccnc4)cc3)CC2)cc1	-0.6	457.7*	-0.3	30.1	-1.0	0.8	0.5
O=C(COc1ccccc1)NNC(=O)c1cc2ccccc2o1	-0.7	9.1	-0.7	26.7	2.7	-3.4	nt
O=C1c2ccccc2C(=O)N1CCSc1ccccc1	-1.0	+	10.7	-16.3	-3.6	2.2	0.3
CC(=O)N1c2ccc(S(=O)(=O)N3CCCC3)cc2CC1C(=O)NCc1ccc(N(C)C)cc1 (centres undefined)	-0.3	268.4	4.3	11.1	-0.8	-2.2	nt
Cc1c(C)c2c(c(C)c1O)CCC(C)(C(=O)O)O2 (centres undefined)	-1.9	548.1*	-0.5	nt	0.6	-1.3	-0.5
COCCCNC(=S)N1CCN(C(=O)C(=O)Nc2ccc(C(=O)OC)cc2)CC1	2.1	2.8	1.5	-0.9	-5.1	-1.9	nt
CN1c2ccccc2-c2nc3ccccc3n2C1c1ccncc1 (centres undefined)	0.3	634.7*	21.5	17.6	5.4	1.4	0.1
COc1cccc(NC(=O)CN(C)C(=O)CSc2nc(C)cc(C)n2)c1	-1.3	3.9	-1.1	nt	8.4	-1.6	nt
O=S(=O)(Nc1ccc(N2CCOCC2)cc1)c1cc(Cl)ccc1Cl	0.0	-19.8	1.0	13.8	-8.1	1.8	nt
COc1ccc(Cl)cc1C(=O)NCCc1ccc(S(=O)(=O)NC(=O)NC2CCCCC2)cc1	2.1	390.4*!	-1.7	35.0	-6.4	-1.7	-0.4
COc1ccc(CCNC(=O)C/C(C)=N/NC(=O)COc2ccc(C)cc2Br)cc1OC	-0.1	904.0*	6.9	-3.1	-1.5	0.2	0.3
Cc1cccc(NC(=O)CSCC(=O)N2CCCc3ccccc32)c1	-0.1	502.9*	4.7	8.2	1.1	1.1	-0.4
O=C(c1cnn2c(C(F)(F)F)cc(-c3ccco3)nc12)N1CCCc2ccccc21	-0.4	908.2*	2.6	0.3	6.4	-0.4	-0.2
O=C(Nc1ccncc1Cl)c1ccncc1	0.8	434.8*	-0.8	13.3	6.4	0.9	-0.3
COc1cc(/C=N/NC(=O)c2cccc([N+](=O)[O-])c2)ccc1O	2.6	+	9.0	10.0	7.5	0.8	-0.4
O=C(NNC(=O)c1cccs1)c1cccnc1	-0.9	17.2	-0.5	14.9	2.9	-1.6	nt
CC1(C)C=Cc2c(ccc(-c3coc4cc(O)ccc4c3=O)c2O)O1	3.8	4.2	-0.6	4.4	nt	nt	nt
Cc1cc(C)cc(C(O)c2ncc(-c3ccc(F)cc3)[nH]2)c1 (centres undefined)	nt	nt	nt	nt	-11.0	nt	nt
CC(=O)CSc1ncnc2sc3c(c12)CCCC3	-1.3	712.2*	7.4	2.7	2.0	-0.3	0.4
